OTUD3 inh = blocks human OTUD3 ubiquitin-rhodamine cleavage; AID 1645858; actives 0.7% (n = 47,000); purified OTUD3, Ub-rhodamine fluorescence, 2 h; inhibition, % at 25 µM; Q5T2D3
Target sequence (Q5T2D3 whole entry, looked up): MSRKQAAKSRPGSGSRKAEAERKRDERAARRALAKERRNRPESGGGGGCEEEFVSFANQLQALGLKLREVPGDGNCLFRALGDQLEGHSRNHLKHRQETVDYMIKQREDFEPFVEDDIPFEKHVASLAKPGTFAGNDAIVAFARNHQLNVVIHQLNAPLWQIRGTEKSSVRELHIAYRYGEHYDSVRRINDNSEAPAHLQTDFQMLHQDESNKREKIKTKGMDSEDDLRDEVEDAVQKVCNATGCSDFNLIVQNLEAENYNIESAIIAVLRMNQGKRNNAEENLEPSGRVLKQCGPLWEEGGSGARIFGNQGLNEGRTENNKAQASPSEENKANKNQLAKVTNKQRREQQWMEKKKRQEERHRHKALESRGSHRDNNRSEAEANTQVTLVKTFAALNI
USP28 block = inhibitors of human USP28 deubiquitinase. purified USP28, Ub-rhodamine cleavage fluorescence, 30 min. inhibition, % at 25 µM. actives 3% (n = 47,000). Q96RU2
Large screens that a line does not name were inactive. An excerpt weighted towards active compounds, which were near 3.4% of everything screened. No stated cut-off is given here; in the data, active means inhibition above about 30%; inactive means the rest.

CN1CC(=O)N(C2CCCNC2)Cc2c(NC3Cc4ccccc4C3)ncnc21 (stereo unspecified)	none
Cc1c(C(=O)Nc2ccc(F)cc2)nnn1-c1cccc(F)c1	none
COc1ccc(NC(=O)c2nnn(-c3cccc(C)c3)c2C)cc1	USP28 block 59.1
N#Cc1ccc(Cc2ncc(C(F)(F)F)cc2Cl)s1	USP28 block 60
CCOC(=O)c1noc2ncn(CC(=O)NCCc3ccccc3)c(=O)c12	none
CCN1C(=O)c2cccnc2Sc2cc(NC(=O)CCc3ccccc3OC)ccc21	none
O=C(COc1ccc(S(=O)(=O)N2CCOCC2)cc1)N1CCC(Cc2ccccc2)CC1	USP28 block 56.7
CCN1C(=O)c2cccnc2Sc2cc(NC(=O)CCc3cccc(OC)c3)ccc21	USP28 block 43.7
Cn1nccc1C(=O)N1CCCCC1c1ncc(Cc2ccc(Cl)cc2)o1 (stereo unspecified)	OTUD3 inh 35.2
COC(=O)c1ccc(C(=O)NCC2(O)CCOc3ccccc32)cc1 (stereo unspecified)	none
Cc1cc(O)c2c(c1)C(=O)c1cc(O)cc(O)c1C2=O	none
O=C(C1C[C@@H]2CC[C@H]1C2)N1CCC2(CC1)CNCCO2 (stereo partly specified)	none
NC(=O)C1Cc2ccccc2N1C(=O)CCc1ccccc1 (stereo unspecified)	none
CC(C)n1c(=O)[nH]c2c(C(=O)N3CCCCC3)snc2c1=O	none
COc1ccc(CNC(=O)CN2CCN(Cc3ccccc3C)C2=O)cc1	none
CNC(=O)c1cnc(C2(C)CCN(Cc3c[nH]c4ccccc34)CC2)s1	none
COc1cccc(OC)c1C(=O)OCC(=O)Nc1ccc(Oc2ccccc2)cc1	USP28 block 34.0
CCc1nc(N2CCCC2=O)sc1C(=O)Nc1ccccc1	none
COc1ccc(CNC(=O)CN2C(=O)C(C)=C(c3ccc(C)cc3)S2(=O)=O)cc1	USP28 block 57.5
COc1ccccc1OCc1ccc(C(=O)Nc2ccc(F)cc2C)cc1	none
CCn1c(COc2cccc(C(F)(F)F)c2)nnc1SCc1ccc(Cl)cc1	USP28 block 59.3
COc1cccc(-n2nnc(C(=O)Nc3ccc(C)c(C)c3)c2C)c1	USP28 block 58.4
O=C(c1cnco1)N1CCCCC1c1ncc(Cc2ccc(Cl)cc2)o1 (stereo unspecified)	none
O=C(CN1C(=O)c2ccccc2C1=O)Nc1nc(-c2ccc(Br)cc2)cs1	USP28 block 32.4
O=C(c1cc2ccccc2o1)N1CC=C(c2ccccc2)CC1	OTUD3 inh 31.9, USP28 block 33.8
O=C(COc1ccccc1F)N1CCC(Cc2ccccc2)CC1	none
COc1ccc(-c2ocnc2C(=O)Nc2ccc(C)c(F)c2)cc1	none (no result: USP28 block)
Fc1ccc(CSc2nnc(-c3ccccn3)n2Cc2ccco2)cc1	USP28 block 56.3
Cc1ccc(Cc2nc(-c3cccc(-c4ccn[nH]4)c3)no2)cc1	USP28 block 45.4
O=C(Cc1ccccc1)NCC1(N2CCOCC2)CCCCC1	none
Cc1c(CN2CCC(C(=O)Nc3cccc(-c4cccc(F)c4)c3)CC2)cnn1C	none
O=C(Cc1ccc(F)cc1)Nc1ccc(N2CCOCC2)cc1	none
O=c1c2c(ccn1Cc1ccccc1F)ccn2Cc1cccnc1	none (no result: USP28 block)
COc1ccc(OCc2nc(-c3ccc(N4CCCCCC4)nc3)no2)cc1	none
CSCCC(NS(=O)(=O)c1cccc(Cl)c1)c1nnc2ccccn12 (stereo unspecified)	none
CC1(C)CC(=O)c2ccc(OCc3ccc([N+](=O)[O-])cc3)cc2O1	USP28 block 35.7
Fc1ccc(NCc2nc3ccccc3n2Cc2ccccc2)cc1	USP28 block 33
CCc1nc(N2CCCC2=O)sc1C(=O)Nc1cccc(C(C)=O)c1	USP28 block 52
O=C1NC2(CCC(=O)N(CC(=O)N3CCCCCC3)CC2)Nc2ccccc21 (stereo unspecified)	none
COc1cc2ncc(S(=O)(=O)c3ccc(C)cc3)c(Nc3ccc(F)cc3)c2cc1OC	USP28 block 46.7
CC1NC(=O)C(CC(N)=O)NC(=O)C(C(C)O)NC(=O)C(C(C)C)NC(=O)C(C(C)C)NC(=O)C(NC(=O)CC(O)CCCCCCCCCCCCN=C(N)N)C(C)OC1=O (stereo unspecified)	OTUD3 inh 83.3, USP28 block 84.2
CC(C)NC(=O)C1(Cc2ccc(-c3ccccc3)cc2)CCN(C(=O)c2cccnc2)CC1	none
Cc1ccc(S(=O)(=O)N(C)c2ccccc2C(=O)NCc2ccc3c(c2)OCO3)cc1	none
Cc1ccc(-c2nn(-c3ccccc3)cc2C(=O)N2c3ccccc3CCC2C)o1 (stereo unspecified)	none
CCn1c(=O)c2ccccc2n(Cc2nc(-c3ccccc3OC)no2)c1=O	none
O=C(NCc1ccc2c(c1)OCO2)c1c(O)c2cnn(Cc3ccccc3)c2[nH]c1=O	none
C[C@@H]1CO[C@@H]2C3=C(C(=O)C=CC3=O)[C@H]3OC(=O)[C@@H]4CCC5[C@@H]1CCC52C34 (stereo partly specified)	OTUD3 inh 58.9, USP28 block 61.9
O=c1ccc(-c2noc(-c3ccc4c(c3)OCO4)n2)c[nH]1	none
CC(C)(C)c1cc(CCC(=O)Nc2c3c(nc4c2CCC4)CCCC3)cc(C(C)(C)C)c1O	USP28 block 34
Fc1ccc(N/C=C/c2ncc(C(F)(F)F)cc2Cl)cc1	none
COc1cccc(NC(=O)Cn2cc(C(=O)C3CC3)c3ccccc32)c1	none
CC(=O)Nc1cccc(NC(=O)c2cc(-c3ccccc3)nc3onc(C)c23)c1	none

Screening data deposited in PubChem BioAssay by Buhrlage Lab, Dana-Farber Cancer Institute and Novartis Institutes for BioMedical Research (Cambridge, Mass).
